# According to paper PMC7862700, “An all-to-all approach to the identification of sequence-specific readers for epigenetic DNA modifications on cytosine”:
# Assays:
# Experiment in all cases: DAPPL (digital affinity profiling via proximity ligation, sequencing); 10 mM Tris-HCl pH 7.5, 50 mM NaCl, 1 mM DTT, 4% glycerol, room temperature, 30 min; GST-TFs on glutathione beads, 16-mer random dsDNA library, 0.1% formaldehyde crosslink after washing; high values mean tight binding
# FEV = molecular target: T1, FEV (Homo sapiens, UniProt Q99581 1-238); details: protein: recombinant; tags: N-terminal GST; dsDNA, one strand shown
# T1 sequence: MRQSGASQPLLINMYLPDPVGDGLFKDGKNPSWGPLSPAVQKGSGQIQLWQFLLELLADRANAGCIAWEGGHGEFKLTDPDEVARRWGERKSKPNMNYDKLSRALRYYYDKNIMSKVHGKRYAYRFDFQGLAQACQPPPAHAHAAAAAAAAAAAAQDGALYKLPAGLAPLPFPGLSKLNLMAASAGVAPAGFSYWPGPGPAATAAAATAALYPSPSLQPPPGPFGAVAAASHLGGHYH
# Outline: (§1)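 In yeast, human transcription factors were expressed with a GST fusion, then pulled down on glutathione beads and given DNA barcodes. Pooled with a tag-only sample, they were exposed to 200 nmole of a 16-mer random double-stranded DNA library (Tris/NaCl/DTT/glycerol buffer, room temperature, 30 min), washed, crosslinked with 0.1% formaldehyde, proximity-ligated using BsaI/T4 ligase for 1 h at 37 °C, PCR-amplified and read on an Illumina NextSeq500. Each hexamer's frequency of reads for a factor, divided by the matching frequency for the tag-only sample, gives the binding signal.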
# ETV5 = ETV5 (Homo sapiens, UniProt P41161 1-510); details: protein: recombinant; tags: N-terminal GST; dsDNA, one strand shown
# Chain of ETV5 (P41161 whole entry): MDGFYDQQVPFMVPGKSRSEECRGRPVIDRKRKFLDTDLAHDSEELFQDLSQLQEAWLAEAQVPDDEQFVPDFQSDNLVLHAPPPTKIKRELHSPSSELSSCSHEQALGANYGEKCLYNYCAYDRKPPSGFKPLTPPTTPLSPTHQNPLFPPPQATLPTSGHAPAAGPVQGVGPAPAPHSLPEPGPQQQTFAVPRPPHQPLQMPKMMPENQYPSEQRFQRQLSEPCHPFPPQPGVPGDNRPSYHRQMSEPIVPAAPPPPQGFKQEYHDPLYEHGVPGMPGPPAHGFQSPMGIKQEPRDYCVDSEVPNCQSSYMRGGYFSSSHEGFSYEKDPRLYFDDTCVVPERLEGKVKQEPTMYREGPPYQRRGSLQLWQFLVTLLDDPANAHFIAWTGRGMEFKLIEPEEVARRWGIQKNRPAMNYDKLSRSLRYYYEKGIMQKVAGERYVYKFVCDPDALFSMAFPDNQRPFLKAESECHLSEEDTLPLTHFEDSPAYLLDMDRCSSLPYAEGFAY
# Outline: as §1
# HSF1 = HSF1 (Homo sapiens, UniProt Q00613 1-529); details: protein: recombinant; tags: N-terminal GST; chain copies: 3; dsDNA, one strand shown
# Chain of HSF1 (Q00613 whole entry): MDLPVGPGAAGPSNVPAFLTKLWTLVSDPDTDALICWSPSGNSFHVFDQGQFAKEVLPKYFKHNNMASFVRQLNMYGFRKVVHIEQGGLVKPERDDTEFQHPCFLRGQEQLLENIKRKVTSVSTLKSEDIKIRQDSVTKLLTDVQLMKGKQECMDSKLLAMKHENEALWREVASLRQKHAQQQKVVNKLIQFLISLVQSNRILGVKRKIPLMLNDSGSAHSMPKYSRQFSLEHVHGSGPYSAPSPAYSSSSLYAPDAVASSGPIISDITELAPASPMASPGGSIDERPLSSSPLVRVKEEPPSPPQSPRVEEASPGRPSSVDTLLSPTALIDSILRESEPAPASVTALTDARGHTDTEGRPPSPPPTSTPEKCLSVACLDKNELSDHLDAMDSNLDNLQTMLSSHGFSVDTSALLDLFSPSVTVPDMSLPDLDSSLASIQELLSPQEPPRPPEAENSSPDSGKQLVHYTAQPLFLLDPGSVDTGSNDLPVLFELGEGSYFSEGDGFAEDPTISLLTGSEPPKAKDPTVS
# Outline: as §1
# SPIC = molecular target: T2, SPIC (Homo sapiens, UniProt Q8N5J4 1-248); details: protein: recombinant; tags: N-terminal GST; dsDNA, one strand shown
# T2 sequence: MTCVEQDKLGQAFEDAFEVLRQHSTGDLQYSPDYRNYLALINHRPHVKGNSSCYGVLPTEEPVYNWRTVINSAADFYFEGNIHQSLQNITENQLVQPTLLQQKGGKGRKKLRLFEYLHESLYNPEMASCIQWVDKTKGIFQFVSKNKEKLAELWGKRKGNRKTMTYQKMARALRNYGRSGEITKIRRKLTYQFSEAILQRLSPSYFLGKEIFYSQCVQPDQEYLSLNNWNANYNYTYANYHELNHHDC
# Outline: as §1
# ELF4 = ELF4 (Homo sapiens, UniProt Q99607 1-663); details: protein: recombinant; tags: N-terminal GST; dsDNA, one strand shown
# Chain of ELF4 (Q99607 whole entry): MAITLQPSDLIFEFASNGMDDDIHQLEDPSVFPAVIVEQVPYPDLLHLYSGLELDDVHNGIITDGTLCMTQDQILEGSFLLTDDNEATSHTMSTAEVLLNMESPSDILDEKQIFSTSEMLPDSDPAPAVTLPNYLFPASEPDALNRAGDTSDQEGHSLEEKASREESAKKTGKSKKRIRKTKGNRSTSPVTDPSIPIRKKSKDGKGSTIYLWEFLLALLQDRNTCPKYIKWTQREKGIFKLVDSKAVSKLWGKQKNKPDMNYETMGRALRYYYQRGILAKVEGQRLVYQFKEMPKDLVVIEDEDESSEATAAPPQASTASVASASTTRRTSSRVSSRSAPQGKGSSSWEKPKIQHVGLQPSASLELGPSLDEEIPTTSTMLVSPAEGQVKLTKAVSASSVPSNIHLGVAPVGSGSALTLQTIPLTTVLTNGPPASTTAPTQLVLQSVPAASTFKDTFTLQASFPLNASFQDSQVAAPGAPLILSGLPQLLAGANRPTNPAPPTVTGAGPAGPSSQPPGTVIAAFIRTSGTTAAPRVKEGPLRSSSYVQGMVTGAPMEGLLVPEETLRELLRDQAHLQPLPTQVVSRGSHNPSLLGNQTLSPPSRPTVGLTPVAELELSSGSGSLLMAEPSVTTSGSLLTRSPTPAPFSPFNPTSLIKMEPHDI
# Outline: as §1
# ELK4 = molecular target: T3, ELK4 (Homo sapiens, UniProt P28324-2 1-405); details: protein: recombinant; tags: N-terminal GST; dsDNA, one strand shown
# T3 sequence: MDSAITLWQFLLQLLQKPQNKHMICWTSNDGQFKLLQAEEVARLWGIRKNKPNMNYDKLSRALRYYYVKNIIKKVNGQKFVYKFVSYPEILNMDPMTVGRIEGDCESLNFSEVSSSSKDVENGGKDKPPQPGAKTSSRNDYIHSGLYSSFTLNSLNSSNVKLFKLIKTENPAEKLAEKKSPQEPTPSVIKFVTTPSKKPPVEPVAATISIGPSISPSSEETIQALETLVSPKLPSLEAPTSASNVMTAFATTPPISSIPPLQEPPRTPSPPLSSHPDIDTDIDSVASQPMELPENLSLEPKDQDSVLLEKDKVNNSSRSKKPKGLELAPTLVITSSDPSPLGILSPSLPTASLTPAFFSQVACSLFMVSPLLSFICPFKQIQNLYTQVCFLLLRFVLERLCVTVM
# Outline: as §1
# ETV2 = molecular target: T4, ETV2 (Homo sapiens, UniProt O00321 1-342); details: protein: recombinant; tags: N-terminal GST; dsDNA, one strand shown
# T4 sequence: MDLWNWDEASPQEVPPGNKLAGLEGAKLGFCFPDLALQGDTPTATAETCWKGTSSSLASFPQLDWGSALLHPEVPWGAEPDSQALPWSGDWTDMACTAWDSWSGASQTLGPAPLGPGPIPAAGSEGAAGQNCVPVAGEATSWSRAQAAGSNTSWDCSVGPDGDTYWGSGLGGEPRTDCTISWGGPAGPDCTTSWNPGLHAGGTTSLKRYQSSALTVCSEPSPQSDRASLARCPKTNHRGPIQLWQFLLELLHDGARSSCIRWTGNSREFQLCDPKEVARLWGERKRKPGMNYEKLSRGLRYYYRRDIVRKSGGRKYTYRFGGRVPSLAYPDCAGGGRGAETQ
# Outline: as §1
# ELF3 = molecular target: T5, ELF3 (Homo sapiens, UniProt P78545 1-371); details: protein: recombinant; tags: N-terminal GST; dsDNA, one strand shown
# T5 sequence: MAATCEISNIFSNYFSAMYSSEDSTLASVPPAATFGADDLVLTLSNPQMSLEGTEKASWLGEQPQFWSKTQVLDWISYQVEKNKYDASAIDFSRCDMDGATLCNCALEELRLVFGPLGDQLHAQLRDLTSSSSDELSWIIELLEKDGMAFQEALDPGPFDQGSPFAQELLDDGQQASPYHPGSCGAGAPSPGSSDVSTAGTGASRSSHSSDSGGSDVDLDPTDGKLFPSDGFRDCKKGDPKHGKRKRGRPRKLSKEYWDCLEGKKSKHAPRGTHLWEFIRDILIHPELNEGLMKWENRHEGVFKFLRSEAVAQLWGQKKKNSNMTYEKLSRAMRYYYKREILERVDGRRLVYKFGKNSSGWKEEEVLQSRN
# Outline: as §1
# CRX = CRX (Homo sapiens, UniProt O43186 1-299); details: protein: recombinant; tags: N-terminal GST; dsDNA, one strand shown
# Chain of CRX (O43186 whole entry): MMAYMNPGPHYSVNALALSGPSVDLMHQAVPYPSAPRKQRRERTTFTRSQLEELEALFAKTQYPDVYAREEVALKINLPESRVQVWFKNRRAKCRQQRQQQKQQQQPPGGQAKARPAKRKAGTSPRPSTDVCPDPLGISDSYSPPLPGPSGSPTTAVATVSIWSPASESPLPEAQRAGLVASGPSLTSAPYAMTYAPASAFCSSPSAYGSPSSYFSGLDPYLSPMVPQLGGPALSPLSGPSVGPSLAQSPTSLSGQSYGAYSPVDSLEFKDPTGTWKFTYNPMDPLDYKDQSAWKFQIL
# Outline: as §1
# ETV1 = ETV1 (Homo sapiens, UniProt P50549 1-477); details: protein: recombinant; tags: N-terminal GST; dsDNA, one strand shown
# Chain of ETV1 (P50549 whole entry): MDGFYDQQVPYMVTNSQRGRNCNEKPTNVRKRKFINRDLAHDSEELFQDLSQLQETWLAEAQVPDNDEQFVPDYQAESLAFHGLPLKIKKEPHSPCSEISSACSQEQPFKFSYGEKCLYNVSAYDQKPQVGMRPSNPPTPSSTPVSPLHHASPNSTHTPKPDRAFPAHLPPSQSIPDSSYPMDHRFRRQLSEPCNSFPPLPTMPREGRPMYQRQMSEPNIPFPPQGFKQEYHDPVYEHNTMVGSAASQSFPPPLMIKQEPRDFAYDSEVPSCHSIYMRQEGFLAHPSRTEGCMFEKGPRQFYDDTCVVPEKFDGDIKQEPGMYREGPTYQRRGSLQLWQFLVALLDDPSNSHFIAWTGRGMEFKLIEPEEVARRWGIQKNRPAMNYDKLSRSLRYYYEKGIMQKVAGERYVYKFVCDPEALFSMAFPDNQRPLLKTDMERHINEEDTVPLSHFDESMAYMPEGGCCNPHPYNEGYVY
# Outline: as §1
# ERF = molecular target: T6, ERF (Homo sapiens, UniProt P50548 1-548); details: protein: recombinant; tags: N-terminal GST; dsDNA, one strand shown
# T6 sequence: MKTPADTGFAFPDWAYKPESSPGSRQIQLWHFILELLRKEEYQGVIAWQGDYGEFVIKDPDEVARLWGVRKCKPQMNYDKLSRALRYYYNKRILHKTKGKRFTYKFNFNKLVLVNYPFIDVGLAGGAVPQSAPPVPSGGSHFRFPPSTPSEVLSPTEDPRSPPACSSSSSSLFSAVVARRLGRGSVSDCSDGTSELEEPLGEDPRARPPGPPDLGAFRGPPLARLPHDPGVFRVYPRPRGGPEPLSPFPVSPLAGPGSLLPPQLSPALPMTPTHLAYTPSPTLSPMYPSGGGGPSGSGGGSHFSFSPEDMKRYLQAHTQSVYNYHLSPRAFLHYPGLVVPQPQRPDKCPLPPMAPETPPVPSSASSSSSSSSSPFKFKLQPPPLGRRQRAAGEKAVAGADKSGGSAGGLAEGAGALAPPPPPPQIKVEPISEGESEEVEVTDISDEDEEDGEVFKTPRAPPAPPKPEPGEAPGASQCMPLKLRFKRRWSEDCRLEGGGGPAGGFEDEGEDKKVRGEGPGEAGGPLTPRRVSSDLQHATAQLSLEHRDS
# Outline: as §1
# ETV3L = molecular target: T7, ETV3L (Homo sapiens, UniProt Q6ZN32 1-361); details: protein: recombinant; tags: N-terminal GST; dsDNA, one strand shown
# T7 sequence: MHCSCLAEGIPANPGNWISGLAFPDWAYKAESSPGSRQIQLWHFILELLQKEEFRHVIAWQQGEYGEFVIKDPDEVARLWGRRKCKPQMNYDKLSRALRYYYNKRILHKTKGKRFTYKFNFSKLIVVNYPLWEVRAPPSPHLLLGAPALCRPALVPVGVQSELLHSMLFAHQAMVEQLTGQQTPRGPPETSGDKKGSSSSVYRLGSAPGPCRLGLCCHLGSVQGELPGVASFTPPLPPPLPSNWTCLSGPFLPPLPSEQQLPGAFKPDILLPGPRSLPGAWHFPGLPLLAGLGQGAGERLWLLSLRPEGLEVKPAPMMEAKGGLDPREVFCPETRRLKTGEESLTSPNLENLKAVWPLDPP
# Outline: as §1
# ETS2 = molecular target: T8, ETS2 (Homo sapiens, UniProt P15036 1-469); details: protein: recombinant; tags: N-terminal GST; dsDNA, one strand shown
# T8 sequence: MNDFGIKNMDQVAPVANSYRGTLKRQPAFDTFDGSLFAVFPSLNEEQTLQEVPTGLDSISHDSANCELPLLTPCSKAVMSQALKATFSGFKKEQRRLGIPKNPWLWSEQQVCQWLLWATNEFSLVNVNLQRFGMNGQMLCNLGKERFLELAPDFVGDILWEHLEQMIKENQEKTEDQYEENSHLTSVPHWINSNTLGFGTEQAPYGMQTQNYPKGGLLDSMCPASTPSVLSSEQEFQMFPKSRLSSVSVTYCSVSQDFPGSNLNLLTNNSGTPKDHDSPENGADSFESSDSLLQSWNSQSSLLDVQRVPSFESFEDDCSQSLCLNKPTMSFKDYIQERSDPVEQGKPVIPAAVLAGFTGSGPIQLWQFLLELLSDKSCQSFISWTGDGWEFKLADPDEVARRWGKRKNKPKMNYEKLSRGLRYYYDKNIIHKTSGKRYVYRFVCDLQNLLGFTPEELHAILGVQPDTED
# Outline: as §1
# SPDEF = molecular target: T9, SPDEF (Homo sapiens, UniProt O95238 1-335); details: protein: recombinant; tags: N-terminal GST; dsDNA, one strand shown
# T9 sequence: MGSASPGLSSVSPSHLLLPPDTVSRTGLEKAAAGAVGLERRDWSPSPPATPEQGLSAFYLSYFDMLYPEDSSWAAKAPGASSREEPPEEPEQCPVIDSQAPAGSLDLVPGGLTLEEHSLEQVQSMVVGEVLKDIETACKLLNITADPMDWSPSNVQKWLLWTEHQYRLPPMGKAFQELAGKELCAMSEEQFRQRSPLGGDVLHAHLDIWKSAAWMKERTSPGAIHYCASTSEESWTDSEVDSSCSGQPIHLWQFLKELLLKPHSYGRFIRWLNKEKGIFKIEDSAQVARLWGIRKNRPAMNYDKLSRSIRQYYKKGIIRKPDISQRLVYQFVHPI
# Outline: as §1
# ETV7 = molecular target: T10, ETV7 (Homo sapiens, UniProt Q9Y603 1-341); details: protein: recombinant; tags: N-terminal GST; dsDNA, one strand shown
# T10 sequence: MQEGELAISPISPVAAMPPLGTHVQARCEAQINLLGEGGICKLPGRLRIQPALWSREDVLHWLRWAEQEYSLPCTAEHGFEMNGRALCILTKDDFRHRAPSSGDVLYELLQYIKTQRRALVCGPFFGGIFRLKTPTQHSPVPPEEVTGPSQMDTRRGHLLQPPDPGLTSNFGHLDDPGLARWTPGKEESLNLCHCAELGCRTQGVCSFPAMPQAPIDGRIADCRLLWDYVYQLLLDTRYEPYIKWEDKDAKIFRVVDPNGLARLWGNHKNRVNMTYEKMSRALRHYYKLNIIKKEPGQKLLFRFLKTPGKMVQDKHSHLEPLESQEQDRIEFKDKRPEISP
# Outline: as §1
# ELF5 = molecular target: T11, ELF5 (Homo sapiens, UniProt Q9UKW6-2 1-255); details: protein: recombinant; tags: N-terminal GST; dsDNA, one strand shown
# T11 sequence: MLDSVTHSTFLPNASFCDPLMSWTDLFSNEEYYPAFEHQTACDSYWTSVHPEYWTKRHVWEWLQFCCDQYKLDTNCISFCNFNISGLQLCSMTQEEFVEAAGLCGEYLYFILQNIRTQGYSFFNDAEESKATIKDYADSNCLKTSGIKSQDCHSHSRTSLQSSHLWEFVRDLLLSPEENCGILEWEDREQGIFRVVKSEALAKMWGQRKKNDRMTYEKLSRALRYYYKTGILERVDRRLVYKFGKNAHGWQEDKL
# Outline: as §1
# ETV3 = molecular target: T12, ETV3 (Homo sapiens, UniProt P41162-2 1-143); details: protein: recombinant; tags: N-terminal GST; dsDNA, one strand shown
# T12 sequence: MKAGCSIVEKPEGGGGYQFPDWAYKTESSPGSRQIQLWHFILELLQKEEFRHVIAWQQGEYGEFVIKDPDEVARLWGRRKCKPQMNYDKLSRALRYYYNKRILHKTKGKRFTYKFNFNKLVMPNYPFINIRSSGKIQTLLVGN
# Outline: as §1
# ETV6 = ETV6 (Homo sapiens, UniProt P41212 1-452); details: protein: recombinant; tags: N-terminal GST; dsDNA, one strand shown
# Chain of ETV6 (P41212 whole entry): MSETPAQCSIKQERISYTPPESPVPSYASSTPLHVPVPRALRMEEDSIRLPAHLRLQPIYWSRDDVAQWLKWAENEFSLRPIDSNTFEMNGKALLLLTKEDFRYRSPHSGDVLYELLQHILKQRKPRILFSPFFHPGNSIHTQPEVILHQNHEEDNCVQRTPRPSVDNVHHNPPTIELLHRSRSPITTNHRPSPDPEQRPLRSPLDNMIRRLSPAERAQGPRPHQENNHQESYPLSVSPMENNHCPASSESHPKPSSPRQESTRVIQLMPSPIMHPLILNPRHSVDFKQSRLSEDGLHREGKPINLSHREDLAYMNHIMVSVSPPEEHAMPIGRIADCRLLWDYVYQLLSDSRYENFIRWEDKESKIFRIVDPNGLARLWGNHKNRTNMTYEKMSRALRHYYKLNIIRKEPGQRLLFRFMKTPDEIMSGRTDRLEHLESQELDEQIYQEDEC
# Outline: as §1
sequence,measurement,setting,value
AAGAAC,binding signal,FEV,"1.19 fold enrichment (6-mer frequency, TF over GST control)"
same,binding signal,ETV5,"1.16 fold enrichment (6-mer frequency, TF over GST control)"
same,binding signal,HSF1,"1.63 fold enrichment (6-mer frequency, TF over GST control)"
same,binding signal,SPIC,"1.24 fold enrichment (6-mer frequency, TF over GST control)"
same,binding signal,ELF4,"1.2 fold enrichment (6-mer frequency, TF over GST control)"
same,binding signal,ELK4,"1.18 fold enrichment (6-mer frequency, TF over GST control)"
same,binding signal,ETV2,"1.13 fold enrichment (6-mer frequency, TF over GST control)"
same,binding signal,ELF3,"1.16 fold enrichment (6-mer frequency, TF over GST control)"
same,binding signal,CRX,"1.28 fold enrichment (6-mer frequency, TF over GST control)"
same,binding signal,ETV1,"1.22 fold enrichment (6-mer frequency, TF over GST control)"
same,binding signal,ERF,"1.08 fold enrichment (6-mer frequency, TF over GST control)"
same,binding signal,ETV3L,"1.13 fold enrichment (6-mer frequency, TF over GST control)"
same,binding signal,ETS2,"1.18 fold enrichment (6-mer frequency, TF over GST control)"
same,binding signal,SPDEF,"1.23 fold enrichment (6-mer frequency, TF over GST control)"
same,binding signal,ETV7,"1.25 fold enrichment (6-mer frequency, TF over GST control)"
same,binding signal,ELF5,"1.21 fold enrichment (6-mer frequency, TF over GST control)"
same,binding signal,ETV3,"1.11 fold enrichment (6-mer frequency, TF over GST control)"
same,binding signal,ETV6,"1.27 fold enrichment (6-mer frequency, TF over GST control)"
